In all, about 370,000 compounds went through this assay and about 3,300 (0.89%) were called active. The sample holds actives, similar compounds and a random draw of the others, so the mix is not that of the screen.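 How the source made its calls: active means activation above the mean of all tested compounds plus 3 SD, computed per campaign excluding outliers beyond control limits (cut at about 13% in these data); inactive means the rest.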
Biological target: Kallikrein-7 (Homo sapiens) (UniProt P49862)
Sequence (P49862 whole entry, looked up): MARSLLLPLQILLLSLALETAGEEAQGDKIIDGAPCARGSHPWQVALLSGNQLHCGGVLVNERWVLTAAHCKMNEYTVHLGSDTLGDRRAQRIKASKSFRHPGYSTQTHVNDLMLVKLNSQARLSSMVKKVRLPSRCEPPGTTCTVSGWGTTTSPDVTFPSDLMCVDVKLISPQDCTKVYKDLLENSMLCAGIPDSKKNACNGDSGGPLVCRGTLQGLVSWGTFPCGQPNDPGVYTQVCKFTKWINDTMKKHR
Test: activation of human kallikrein-7 proenzyme – biochemical, fluorescence intensity, primary screen (AID 652039)
Settings: purified proKLK7, EDANS-DABCYL substrate fluorescence; at 7 µM; active compounds read high; 100% is mature enzyme control, 0% vehicle

Row | SMILES | activation
1 | C#CCCN([C@H](C(=O)OC)C(C)C)S(=O)(=O)c1ccc(F)cc1Br | -0.16% (inactive)
2 | Cc1ccc(OCc2nnc(NC(=O)OCC(C)C)s2)cc1 | -0.08% (inactive)
3 | CCN(CC)C(=O)CC[C@H]1CC[C@]2(CCCN(Cc3ccc(Cl)cc3)C2)O1 | 0.06% (inactive)
4 | COC(=O)C[C@@H]1CC[C@H]2[C@@H](COc3ccc(NS(=O)(=O)CC(F)(F)F)cc3C(=O)N2C)O1 | -0.11% (inactive)
5 | CN(C)S(=O)(=O)c1cccc(C(=O)N/N=C\c2ccco2)c1 | -0.04% (inactive)
6 | C=CCn1c(SCC(N)=O)nnc1-c1ccccc1OC | -0.28% (inactive)
7 | C=CCN1C(=O)[C@@H](CC(=O)NCCCOCCCC)[C@]2(C(=O)OCC)CCCCC/C=C/12 | 0.01% (inactive)
8 | COc1ccc(C(=O)OCCN2CCN(C3CN(Cc4cn(Cc5ccccc5F)nn4)S(=O)(=O)C3)CC2)cc1OC (configuration not stated) | 0% (inactive)
9 | COc1cc(/C=C/C(=O)OCC(=O)N2CCOCC2)ccc1OCC#N | 3.33% (inactive)
10 | COc1cccc2cc(S(=O)(=O)c3ccc(C)cc3)/c(=N/NS(=O)(=O)c3ccc(C)cc3)oc12 | 0.14% (inactive)
11 | NC(N)=Nc1nc2ccc(Br)cc2c(=O)[nH]1 | -0.15% (inactive)
12 | CNC(=O)COC(=O)c1cc(-c2ccc(OC)cc2)nc2ccccc12 | 113% (active)
13 | COc1cccc(N(C)C(=O)[C@@H](C)[C@@H](O)c2ccc3ccccc3c2)c1 | -0.02% (inactive)
14 | O=C1NC(c2ccccc2)Oc2ccccc21 (configuration not stated) | -2.02% (inactive)
15 | Cc1c(C)c2c(OCC(=O)N[C@@H](C(=O)O)c3ccccc3)cc3c(c2oc1=O)CCC(C)(C)O3 | 39.6% (active)
16 | O=C(CSc1nnc(-c2ccccc2)n1Cc1ccco1)Nc1ccccc1-c1ccccc1 | 0.13% (inactive)
17 | Cc1cc(=O)oc2c3c(cc(OCC(=O)N[C@H](C(=O)O)c4ccccc4)c12)OC(C)(C)CC3 | 47.5% (active)
18 | CCOC(=O)[C@]12CCCC3=C1N(CCC3)C(=O)[C@@H](CC(=O)NCc1cccs1)C2 | -0.54% (inactive)
19 | COc1ccc(-c2cc(C(F)(F)F)nc(SCCC(=O)NCc3ccco3)n2)cc1 | -0.49% (inactive)
20 | COc1ccc(C2=CC(c3cccc(OC)c3)n3nnnc3N2)cc1 (configuration not stated) | 42.3% (active)
21 | O=C(c1cccnc1)N(c1cc2sc(=O)oc2c2ccccc12)S(=O)(=O)c1ccccc1 | -0.78% (inactive)
22 | CC(=O)Oc1ccc2c(C)c(CC(C)O)c(=O)oc2c1 (configuration not stated) | 57.1% (active)

Row | SMILES | activation
23 | CCCCc1nc(NCc2ccccc2)c(C#N)c2c1CCCC2 | -0.04% (inactive)
24 | O=C1c2ccccc2NC(c2ccccc2O)N1NS(=O)(=O)c1ccccc1 (configuration not stated) | 6.73% (inactive)
25 | Cc1ccccc1NC(=O)Cn1nnc(-c2ccccc2F)n1 | -0.28% (inactive)
26 | CCn1c(=N)c(S(=O)(=O)c2ccc(F)cc2)cc2c(=O)n3ccccc3nc21 | 3.21% (inactive)
27 | O=C(NCCC1=CCCCC1)C1CCN(S(=O)(=O)c2ccc(Cl)s2)CC1 | 0.13% (inactive)
28 | CC1CCCN(C(=O)c2cc(-c3ccco3)nc3ccccc23)C1 (configuration not stated) | 38.3% (active)
29 | Cc1nc(N=C(N)N)nc2c(C)cccc12 | -0.57% (inactive)
30 | Cc1cc(=O)oc2c1ccc1ccccc12 | -3.76% (inactive)
31 | O=C(NC1CCCC1)C1CSCCS(=O)(=O)N1Cc1ccccc1 (configuration not stated) | 0.33% (inactive)
32 | Cc1nc2cccnc2nc1C | -0.19% (inactive)
33 | CCOC(=O)c1oc2c(CN3CCN(C)CC3)c(O)ccc2c(=O)c1-c1ccc(Br)cc1 | 0.69% (inactive)
34 | COCc1cc(C)nc(SCC(=O)Nc2cccc(C)c2)c1C#N | 0.51% (inactive)
35 | CC(C)[C@H](NC(=O)Nc1ccc(S(N)(=O)=O)cc1)C(=O)O | -0.23% (inactive)
36 | CCc1c(C)c2ccc(OC3CCCCC3=O)cc2oc1=O (configuration not stated) | 1.85% (inactive)
37 | C=CCOc1cccc(C2NC(=O)c3ccccc3O2)c1 (configuration not stated) | -1.97% (inactive)
38 | O=C(CSc1nnc(COc2ccccc2)n1-c1ccc(Cl)cc1)Nc1ccc2c(c1)OCO2 | 0.41% (inactive)
39 | CCC1=C(C(=O)OC)C(c2cc(OC)ccc2OC)C(C#N)=C(N)O1 (configuration not stated) | 15.6% (active)
40 | O=C(CSc1nc2ccccc2nc1N1CCCCC1)N1CCN(S(=O)(=O)c2cccc([N+](=O)[O-])c2)CC1 | 0.08% (inactive)
41 | COc1ccc2c(c1)CCc1cn3ncc(C#N)c3nc1-2 | 47% (active)
42 | Nn1c(SCC(=O)Nc2cccc3ccccc23)nnc1-c1cc(-c2ccc(F)cc2)n[nH]1 | 0.42% (inactive)
43 | Nc1nc2ncccn2c1-c1ccccc1 | 5.34% (inactive)
44 | CC(C)CNS(=O)(=O)CC1NCCc2ccccc21 (configuration not stated) | -0.37% (inactive)

Row | SMILES | activation
45 | Cc1ccc(CCNC(=O)c2ccc3nc4ccccc4c(=O)n3c2)cc1 | -5.82% (inactive)
46 | COc1cccc(CNC(=O)CNS(=O)(=O)c2ccc3nc(C)sc3c2)c1OC | 0.09% (inactive)
47 | COc1ccc(-n2c(SCC(=O)Nc3ccc(C)c(Cl)c3)nc3ccccc3c2=O)cc1 | -0.5% (inactive)
48 | C/C(=N\NC(=O)CNc1cccc2ccccc12)c1ccc(Br)s1 | 2.95% (inactive)
49 | CN(CC(=O)NCCc1ccccn1)S(=O)(=O)c1ccc(Cl)cc1 | 0.31% (inactive)
50 | CC(=O)Nc1ccc(OC[C@@H](O)CN2CCC(C(O)(c3ccccc3)c3ccccc3)CC2)cc1 | 0.22% (inactive)
51 | CCOC(=O)C1=C(C)OC(N)=C(C#N)C1c1cncc(-c2ccc(F)cc2)c1 (configuration not stated) | 0.49% (inactive)
52 | O=C(C1CCN(S(=O)(=O)c2ccccc2)CC1)N1CCN(C2CCCCC2)CC1 | 0.53% (inactive)
53 | COC(=O)C1CN(CCc2ccccc2)CCS(=O)(=O)N1Cc1ccc(F)cc1 (configuration not stated) | -0.24% (inactive)
54 | CCC(=O)OCCCN1C(=O)CCC12CCC(c1ccccc1)CC2 (configuration not stated) | -0.27% (inactive)
55 | CC[C@@H](CCC(=O)N(c1ccccc1)c1ccccc1)C1CC1 | 0.23% (inactive)
56 | COc1ccc(-n2c(SCC(=O)Nc3ccc4cn[nH]c4c3)nnc2-c2cccnc2)cc1 | -0.83% (inactive)
57 | O=C1CCC2(CCC(c3ccc(Cl)cc3)CC2)N1CCO (configuration not stated) | -0.69% (inactive)
58 | Cc1cc(OCC(=O)NCC(O)c2ccccc2)c2c(C)c(C)c(=O)oc2c1 (configuration not stated) | 0.58% (inactive)
59 | O=C(CCl)NC1CCCCN(Cc2cccc(C(F)(F)F)c2)C1=O (configuration not stated) | -0.51% (inactive)
60 | COc1cccc(C(=O)Nc2cc3c(cc2Br)OCCCO3)c1 | -0.41% (inactive)
61 | CCN(CC(=O)Nc1c(F)cccc1F)C(=O)c1ccc(-c2ccccc2)cc1 | 0.37% (inactive)
62 | O=C(CN1CCC(NC(=O)NCc2ccccc2)CC1)Nc1ccc2c(c1)OCCO2 | 0.32% (inactive)
63 | CCC(=O)Nc1ccc2nn(-c3ccc(F)cc3)nc2c1 | 7.33% (inactive)
64 | CCc1nc(Nc2ccc3nccnc3c2)c2oc3ccccc3c2n1 | -2.9% (inactive)
65 | O=C(COc1cc(Cl)c(Cl)cc1Cl)NC(=O)NC1CCCC1 | -0.16% (inactive)
66 | COc1cccc(Cn2cc(COC(=O)Nc3ccc(F)cc3)nn2)c1 | -0.1% (inactive)

Row | SMILES | activation
67 | O=C(Oc1ccccc1)Oc1ccc2c(c1)oc(=O)c1ccccc12 | -0.49% (inactive)
68 | CCCCc1cc(=O)oc2cc(C)cc(OCc3nn[nH]n3)c12 | 12.8% (active)
69 | Cc1cc(S(=O)(=O)c2cc3ccc(O)c(C)c3oc2=O)ccc1F | 22.6% (active)
70 | COC(=O)[C@]12C[C@H](CC(=O)NCCCN3CCCC3=O)C(=O)N(CCc3ccc(OC)c(OC)c3)C1=C[C@H](COCc1ccccc1)O[C@@H]2C | -0.02% (inactive)
71 | CCCCCCNC(=O)O[C@H]1CN(C(=O)OC(C)C)N(C(=O)OC(C)C)[C@@H]2CN(S(=O)(=O)c3ccc(C)cc3)C[C@]12O | -0.38% (inactive)
72 | COc1ccc2nc(Nc3nc4cc5c(cc4s3)OCCO5)sc2c1 | 17.3% (active)
73 | COc1cc2[nH]c(=O)n(CCC(=O)NC3CCN(Cc4ccccc4)CC3)c(=O)c2cc1OC | -1.29% (inactive)
74 | Cc1ccc(S(=O)(=O)c2cc3c(=O)n4cccc(C)c4nc3n(CCc3ccccc3)c2=N)cc1C | 0.37% (inactive)
75 | CN(CCc1ccccn1)C1CCCN(S(=O)(=O)c2ccccc2Cl)C1 (configuration not stated) | 0% (inactive)
76 | CCN(CC)CCCC(C)n1c2nc(=O)[nH]c(=O)c-2nc2cc(Cl)ccc21 (configuration not stated) | 75.5% (active)
77 | COc1cc(/C=C/C(=O)Nc2ccc(OC)c(S(=O)(=O)N3CCOCC3)c2)ccc1OCC#N | 40.2% (active)
78 | COc1cc(Cn2c3ccc(NC(=O)CC(C)c4ccccc4)cc3c(=O)n2C)ccc1F (configuration not stated) | 2.56% (inactive)
79 | CC1(C)Oc2ccc3ccc(=O)oc3c2/C(=N/O)C1=O | 206% (active)
80 | CC(CN1CCOCC1)OC(=O)c1ccc(C(C)(C)C)cc1 (configuration not stated) | 0.72% (inactive)
81 | Cc1cccc(C)c1NC(=O)COC(=O)c1c(C)nn(-c2ccccc2)c1C | 0.05% (inactive)
82 | O=C(CSc1nnc(-c2cccc(Cl)c2)n1Cc1ccco1)Nc1ccc(OCc2ccccc2)cc1 | 0.41% (inactive)
83 | CC(C)(C)C(=O)Nc1cccc(-c2ccc[nH]2)n1 | 0.15% (inactive)
84 | CCOc1ccc(N2C(=O)CC(N(O)c3ccccc3)C2=O)cc1 (configuration not stated) | 95.9% (active)
85 | O=C(NCc1cccnc1)c1cc(S(=O)(=O)N2CCOCC2)c(Cl)cc1Cl | -0.01% (inactive)
86 | O=C(c1c[nH]c2ccccc12)N1CCC(Oc2cccnc2)CC1 | 0.8% (inactive)
87 | COc1ccc(CNC(=O)C(C)n2nc(C)c3c(C)n(-c4ccccc4)nc3c2=O)c(OC)c1 (configuration not stated) | 0.01% (inactive)

From PubChem BioAssay AID652039 (The Scripps Research Institute Molecular Screening Center, 2013)
